# Several values for one entry are separate records, joined by “and”; a condition that tells them apart may be missing. Identical values can stand only once. Records with an inconclusive call do not appear. A call without a number means that no potency is given here. Where a structure was tested more than once in an assay, its records may differ in their call. Activity calls are given as the source filed them. Unless noted, calls follow the shape of the dose curve; as a rule, active = well fitted curve in the direction sought with a large enough effect in the repeat runs; inconclusive = weak or mixed curves; inactive = no such curve, though single readings can be large; an effect the other way counts as inactive or inconclusive.
# What was measured:
# [1] = qHTS assay to identify small molecule antagonists of the constitutive androstane receptor (CAR) signaling pathway - cell viability counter screen (AID 1224837); also: nearly all actives have a fitted effect of over 45% in size; also: potency is read from the fitted curve at half-maximal effect
# How it was run: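 HepG2 cells stably carrying hCAR and CYP2B6-2.2kb reporter, stimulated with 50 nM CITCO and compounds at 15 concentrations for 23 h at 37 C. Viability measured by CellTiter-Fluor fluorescence.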
# [2] = biological target: Nuclear receptor subfamily 1 group I member 3 (Homo sapiens) (UniProt Q14994); test: qHTS assay to identify small molecule antagonists of the constitutive androstane receptor (CAR) signaling pathway (AID 1224838); also: nearly all actives have a fitted effect of over 40% in size; also: potency is read from the fitted curve at half-maximal effect
# How it was run: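 HepG2 cells stably carrying hCAR and a CYP2B6-2.2kb luciferase reporter, seeded 4 hrs before compound (15 concentrations). Stimulated with 50 nM CITCO for 24 hr at 37 C. ONE-Glo luminescence read after 30 min at room temperature.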
# [3] = biological target: Nuclear receptor subfamily 1 group I member 3 (Homo sapiens) (UniProt Q14994); test: qHTS assay to identify small molecule agonists of the constitutive androstane receptor (CAR) signaling pathway (AID 1224839); also: nearly all actives have a fitted effect of over 15% in size; also: potency is read from the fitted curve at half-maximal effect
# How it was run: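 Using human hepatoma HepG2 cells engineered with hCAR and a CYP2B6-2.2kb reporter, 15-concentration compound series were incubated 24 h alongside PK11195 at 0.75 uM final, with luminescence quantified afterwards.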
# [4] = qHTS assay to identify small molecule antagonists of the estrogen related receptor signaling pathway with the pleiotropic PPARgamma coactivator (PGC) from Tox21 10K library - cell viability counter screen (AID 1224840; active = well fitted cell-killing curve with a large enough effect in the repeat runs, not every such curve was filed as active; also: nearly all actives have a fitted effect of over 40% in size; also: potency is read from the fitted curve at half-maximal effect)
# How it was run: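 PGC/ERR cells (2,000/well) plated 6 h, then compound-treated for 17.5 h at 37 C. Viability measured by CellTiter-Fluor fluorescence after 30 min at 37 C, multiplexed with the pathway assay.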
# [5] = qHTS assay to identify small molecule agonists of the estrogen related receptor signaling pathway with the pleiotropic PPARgamma coactivator (PGC) from Tox21 10K library (AID 1224842); also: nearly all actives have a fitted effect of over 15% in size
# How it was run: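 Luminescence from One-Glo (30 min, room temperature) measured after PGC/ERR cells had 18 h at 37 C with pinned compound (23 nL in DMSO). Cells had been seeded at 2,000 per well and pre-incubated 6 h.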
# [6] = biological target: Thyrotropin receptor (Homo sapiens) (UniProt P16473); test: qHTS assay to identify small molecule agonists of the thyroid stimulating hormone receptor (TSHR) signaling pathway (AID 1224843; calls by dose curve; also: nearly all actives have a fitted effect of over 45% in size; also: potency is read from the fitted curve at half-maximal effect)
# How it was run: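 HEK293 cells stably bearing the thyrotropin receptor were plated at 800 cells/well and challenged with compound (30 min, RT). Accumulated cAMP was quantified via cAMP-d2 competing for cryptate-tagged antibody.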
# [7] = qHTS assay to identify small molecule agonists of the hypoxia (HIF-1) signaling pathway - cell viability counter screen (AID 1224844; calls by dose curve; also: nearly all actives have a fitted effect of over 50% in size; also: potency is read from the fitted curve at half-maximal effect)
# How it was run: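 HRE-bla ME-180 cells, 2,000/well in 0.5% dialyzed FBS medium, treated 17 h at 37C with compounds. Viability read in the same wells as the bla reporter, by CellTiter-Glo luminescence after 30 min at room temperature.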
# [8] = qHTS assay to identify small molecule agonists of H2AX - cell viability counter screen (AID 1224847; calls by dose curve; also: nearly all actives have a fitted effect of over 30% in size; also: potency is read from the fitted curve at half-maximal effect)
# How it was run: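 After overnight plating of 1000 CHO-K1 cells per well, a 15-concentration compound series was applied for 3 hr at 37C. Luminescence from CellTiter-Glo, read following 30 min at room temperature, reflected cell viability.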
# [9] = qHTS assay to identify small molecule antagonists of the estrogen related receptor (ERR) signaling pathway from Tox21 library (AID 1224848); also: nearly all actives have a fitted effect of over 50% in size; also: potency is read from the fitted curve at half-maximal effect
# How it was run: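 Reading was by luminescence 30 min after ONE-Glo addition. Before that, ERR cells at 2,000 per well had rested 6 h at 37 C/5% CO2 and then received pin-tooled compounds in DMSO for 18 h at 37 C.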
# [10] = qHTS assay to identify small molecule agonists of the estrogen related receptor (ERR) signaling pathway from Tox21 library (AID 1224849; calls by dose curve; also: nearly all actives have a fitted effect of over 15% in size); settings: ERR reporter cell line, ONE-Glo luciferase, 18 h
# How it was run: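 ERR reporter cells (NTP line) pre-incubated 6 hours at 37 C, then exposed to compounds for 18 hours at 37 C. ONE-Glo luciferase luminescence was read after 30 minutes at room temperature.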
# [11] = qHTS RealTime-Glo MT Cell Viability Assay in HepG2 cells - 24 hour (AID 1224867); also: nearly all actives have a fitted effect of over 50% in size; also: potency is read from the fitted curve at half-maximal effect
# How it was run: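 Luminescence read-out: viable HepG2 cells reduce a prosubstrate to a NanoLuc substrate, giving a signal proportional to live cell number. Reads taken at 0, 8, 16, 24, 32 and 40 h of compound exposure at 37 C.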
# [12] = qHTS RealTime-Glo MT Cell Viability Assay in HEK293 cells - 32 hour (AID 1224868); also: nearly all actives have a fitted effect of over 50% in size; also: potency is read from the fitted curve at half-maximal effect
# How it was run: (§1)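 Nonlytic real-time viability readout: viable cells convert prosubstrate to NanoLuc substrate, giving luminescence proportional to live cell number. HEK293, 600 cells/well, compound added after 5 h, continuous culture at 37 C.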
# [13] = A CellTox Green Cytotoxicity Assay to monitor cytotoxicity in HEK293 cells - 0 hour (AID 1224869); also: nearly all actives have a fitted effect of over 50% in size
# How it was run: (§2)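 HEK293 cells, 600/well, were preincubated 5 hours and then exposed to compounds at 37 C for up to 40 hours. A cell-impermeant cyanine dye staining dead-cell DNA was read by fluorescence at 0, 8, 16, 24, 32 and 40 h time points.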
# [14] = qHTS RealTime-Glo MT Cell Viability Assay in HepG2 cells - 40 hour (AID 1224870); also: nearly all actives have a fitted effect of over 50% in size; also: potency is read from the fitted curve at half-maximal effect
# How it was run: (§3)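 Real-time viability: cells seeded at 600 per well together with NanoLuc and cell-permeant prosubstrate, compounds added after 5 h incubation. Luminescence tracked at 0, 8, 16, 24, 32 and 40 h of exposure.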
# [15] = A CellTox Green Cytotoxicity Assay to monitor cytotoxicity in HEK293 cells - 40 hour (AID 1224871); also: nearly all actives have a fitted effect of over 45% in size; also: potency is read from the fitted curve at half-maximal effect
# How it was run: as §2
# [16] = qHTS RealTime-Glo MT Cell Viability Assay in HEK293 cells - 16 hour (AID 1224872); also: nearly all actives have a fitted effect of over 50% in size; also: potency is read from the fitted curve at half-maximal effect
# How it was run: as §1
# [17] = qHTS RealTime-Glo MT Cell Viability Assay in HepG2 cells - 8 hour (AID 1224873); also: nearly all actives have a fitted effect of over 55% in size; also: potency is read from the fitted curve at half-maximal effect
# How it was run: as §3
# [18] = qHTS RealTime-Glo MT Cell Viability Assay in HEK293 cells - 40 hour (AID 1224874); settings: RealTime-Glo luminescence; max response: stronger effect = lower value; also: nearly all actives have a fitted effect of over 50% in size; also: potency is read from the fitted curve at half-maximal effect
# How it was run: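 600 cells/well were plated with the nonlytic NanoLuc/prosubstrate reagent, pre-incubated 5 h, then given 23 nL of compound in DMSO. Incubation at 37 C for 40 h, with luminescence from viable-cell-reduced substrate read repeatedly from 0 h.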
# [19] = qHTS assay to identify small molecule agonists of H2AX (AID 1224845; active = well fitted activation curve with a large enough effect in the signal ratio in the repeat runs, not every such curve was filed as active; the % refers to the signal ratio)
# How it was run: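 Phospho-H2AX Ser139 measured by HTRF (ex 320 nm; em 665 and 620 nm) after 24 hr antibody incubation. Compounds, 15 concentrations, 0.76% DMSO, were applied to CHO-K1 cells for 3hr at 37C before lysis.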
# [20] = qHTS assay to identify small molecule agonists of the hypoxia (HIF-1) signaling pathway (AID 1224846; active = well fitted activation curve with a large enough effect in the signal ratio in the repeat runs, not every such curve was filed as active; the % refers to the signal ratio)
# How it was run: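 HRE-bla ME-180 beta-lactamase reporter cells in medium with 0.5% dialyzed FBS, pre-incubated 5 h then exposed to compounds 17 h at 37C, 5% CO2; reporter induction read with CCF4-AM FRET substrate.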
# Sequence of Thyrotropin receptor (Homo sapiens) (P16473 whole entry, looked up): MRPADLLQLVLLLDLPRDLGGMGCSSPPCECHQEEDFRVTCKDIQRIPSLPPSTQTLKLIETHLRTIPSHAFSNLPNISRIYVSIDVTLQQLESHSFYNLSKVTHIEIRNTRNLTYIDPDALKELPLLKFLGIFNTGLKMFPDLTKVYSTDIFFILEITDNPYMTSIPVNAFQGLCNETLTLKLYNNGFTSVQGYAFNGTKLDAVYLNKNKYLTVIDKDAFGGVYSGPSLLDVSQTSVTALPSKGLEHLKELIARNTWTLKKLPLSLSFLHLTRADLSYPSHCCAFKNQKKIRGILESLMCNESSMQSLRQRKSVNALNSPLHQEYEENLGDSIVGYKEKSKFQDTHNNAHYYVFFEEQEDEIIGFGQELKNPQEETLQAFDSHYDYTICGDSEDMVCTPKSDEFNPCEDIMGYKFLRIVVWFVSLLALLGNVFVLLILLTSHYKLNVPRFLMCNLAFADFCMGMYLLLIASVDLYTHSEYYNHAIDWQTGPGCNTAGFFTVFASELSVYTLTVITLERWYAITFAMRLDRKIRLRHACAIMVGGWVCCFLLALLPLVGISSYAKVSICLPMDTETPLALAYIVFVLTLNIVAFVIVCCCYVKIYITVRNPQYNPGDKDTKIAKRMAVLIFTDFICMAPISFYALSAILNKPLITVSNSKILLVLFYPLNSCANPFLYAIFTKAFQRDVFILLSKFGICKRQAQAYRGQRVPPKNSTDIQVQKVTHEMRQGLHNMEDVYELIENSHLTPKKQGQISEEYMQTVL
# Sequence of Nuclear receptor subfamily 1 group I member 3 (Homo sapiens) (Q14994 whole entry, looked up): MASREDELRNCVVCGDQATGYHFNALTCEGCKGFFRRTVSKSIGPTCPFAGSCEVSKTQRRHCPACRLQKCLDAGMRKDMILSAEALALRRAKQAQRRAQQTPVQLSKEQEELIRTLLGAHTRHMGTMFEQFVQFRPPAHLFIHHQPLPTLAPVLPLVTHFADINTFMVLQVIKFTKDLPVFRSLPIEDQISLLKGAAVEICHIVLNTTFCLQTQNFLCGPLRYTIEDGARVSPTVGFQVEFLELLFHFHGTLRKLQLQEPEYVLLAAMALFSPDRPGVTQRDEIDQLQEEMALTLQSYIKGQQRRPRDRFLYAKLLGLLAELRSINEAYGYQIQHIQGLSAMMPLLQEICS
structure (smiles),measurement,setting,value
CC(=O)[O][Hg][c]1ccccc1,Potency,[1],2.71 µM (active) and 4.33 µM (active) and 5.31 µM (active)
same,Potency,[2],2.41 µM (active) and 4.33 µM (active) and 5.31 µM (active)
same,Potency,[3],inactive
same,Potency,[4],1.92 µM (active) and 2.43 µM (active) and 6.68 µM (active)
same,Potency,[5],inactive
same,Potency,[6],2.71 µM (active) and 770 nM (active) and 9.44 µM (active)
same,Potency,[7],154 nM (active) and 1.74 µM (active) and 2.68 µM (active)
same,Potency,[8],3.16 µM (active) and 5.66 µM (active) and 24.7 µM (active)
same,Potency,[9],2.15 µM (active) and 3.44 µM (active) and 5.96 µM (active)
same,"activity change, positive = activation",[10]; at 42.5 µM (top of the series),-71% (inactive)
same,"activity change, positive = activation",[10]; at 92.4 µM (top of the series),-80.3% (inactive) and -73.5% (inactive)
same,Potency,[11],1.72 µM (active) and 1.95 µM (active) and 1.07 µM (active)
same,Potency,[12],306 nM (active) and 977 nM (active) and 239 nM (active)
same,Potency,[13],inactive
same,Potency,[14],1.93 µM (active) and 1.95 µM (active) and 1.07 µM (active)
same,Potency,[15],433 nM (active) and 1.1 µM (active) and 213 nM (active)
same,Potency,[16],344 nM (active) and 1.1 µM (active) and 268 nM (active)
same,Potency,[17],1.93 µM (active) and 1.74 µM (active) and 1.07 µM (active)
same,Potency,[18],306 nM (active) and 977 nM (active) and 213 nM (active)
OCCOc1ccccc1,Potency,[1],inactive
same,Potency,[2],inactive
same,Potency,[3],inactive
same,Potency,[4],inactive
same,Potency,[5],inactive
same,Potency,[6],inactive
same,Potency,[7],inactive
same,Potency,[19],inactive
same,outcome,[20],inactive
same,Potency,[8],inactive
same,Potency,[9],inactive
same,"activity change, positive = activation",[10]; at 42.5 µM (top of the series),7.59% (inactive)
same,"activity change, positive = activation",[10]; at 92.4 µM (top of the series),-33.2% (inactive) and 4.84% (inactive)
same,Potency,[11],inactive
same,Potency,[12],inactive
same,Potency,[13],inactive
same,Potency,[14],inactive
same,Potency,[15],inactive
same,Potency,[16],inactive
same,Potency,[17],inactive
same,max response,[18],-3.05% (inactive) and 0.273% (inactive) and 2.22% (inactive)
C=CCOC(Cn1ccnc1)c1ccc(Cl)cc1Cl (stereo unspecified),Potency,[1],61.1 µM (active)
same,Potency,[2],38.7 µM (active) and 48.6 µM (active) and inactive
same,Potency,[4],48.6 µM (active) and inactive
same,Potency,[6],inactive
same,Potency,[7],39 µM (active) and inactive
same,Potency,[8],113 µM (active) and inactive
same,Potency,[11],inactive
same,Potency,[12],21.9 µM (active) and 38.9 µM (active)
same,Potency,[13],inactive
same,Potency,[14],inactive
same,Potency,[15],55.1 µM (active) and inactive
same,Potency,[16],43.8 µM (active)
same,Potency,[17],inactive
same,Potency,[18],17.4 µM (active) and 38.9 µM (active)
Nc1ccc(-c2ccc(N)cc2)cc1,Potency,[1],inactive
same,Potency,[2],inactive
same,Potency,[3],53.9 µM (active) and inactive and 21.7 µM (active)
same,Potency,[4],inactive
same,Potency,[6],inactive
same,Potency,[7],inactive
same,outcome,[20],inactive
same,Potency,[8],inactive
same,Potency,[11],inactive
same,Potency,[12],inactive
same,Potency,[13],inactive
same,Potency,[14],inactive
same,Potency,[15],inactive
same,Potency,[16],inactive
same,Potency,[17],inactive
same,max response,[18],-0.165% (inactive) and -5.77% (inactive) and -8.89% (inactive)
CCNc1nc(Cl)nc(NCC)n1,Potency,[1],inactive
same,Potency,[2],inactive
same,Potency,[3],inactive
same,Potency,[4],inactive
same,Potency,[5],inactive
same,Potency,[6],inactive
same,Potency,[7],55.2 µM (active) and inactive
same,Potency,[19],inactive
same,outcome,[20],inactive
same,Potency,[8],inactive
same,Potency,[9],inactive
same,"activity change, positive = activation",[10]; at 42.5 µM (top of the series),-12% (inactive)
same,"activity change, positive = activation",[10]; at 92.4 µM (top of the series),-3.33% (inactive) and -18.8% (inactive)
same,Potency,[11],inactive
same,Potency,[12],inactive
same,Potency,[13],inactive
same,Potency,[14],inactive
same,Potency,[15],inactive
same,Potency,[16],inactive
same,Potency,[17],inactive
same,max response,[18],-0.397% (inactive) and 5.74% (inactive) and 5.58% (inactive)

# — PubChem BioAssay (Tox21)
